# Measured values as given in PubChem BioAssay AID1159506 (National Center for Advancing Translational Sciences (NCATS), 2015).
# In all, about 59,000 sequences were measured (the read-out: median about -0.00055, lowest 2% from about -2 on). Many of the other results were omitted from the sample, so the lowest values are more common in it than they were.
# Experiment: Identification of proteins required for the processing of the EWS-FLI1 nascent transcript;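 also: robust z of luciferase light less the median z of siRNAs with the same seed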
# Details: TC32 Ewing sarcoma NR0B1-luc vs CMV-luc (EWS-FLI1 target promoter against control promoter), 48 h; screened at 20 nM (by protocol)
# Summary of the method: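 Parallel TC32-NR0B1-luc and TC32-CMV-luc reverse transfections with 20 nM siRNA in RPMI-1640/10% FBS, luciferase measured 48 h later. Seed-adjusted z-scores from normalized, z-score-MAD transformed data; AllStars negative and siGL4 controls on each plate.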
row,Sequence,seed-corrected z-score
1,UUUCGAAUACCAGCUAUCC against KLHL7,0.0747
2,UUCUGUGCUACUUUGUGCU against SSR3,1.19
3,UGGUUGUUCAACGCUGUAG against MEA1,-0.557
4,UCACAAUUUAGUGUAAUAG against ETFBKMT,0.195
5,UUAUGCUAAAAUCUACUCC against TNKS2,-1.04
6,UUUAUUCCCAAAGGCUCUG against PTGER1,-0.569
7,UUCUGGAUAACAAAGUCAC against PCDH1,0.112
8,AAAAGACAUACAUGAAGAC against GJB1,-0.779
9,UGUAAUUAUACCAAUGUAG against EEF1B2P5,-2.11
10,UUGUUGACCAUAGCUACUC against EWSR1,-4.01
11,UUUCUUACCAUAGUUGUCC against TCF7L1,0.0239
12,AAACGGUACAGAGCGCUGC against C1orf233,-1.64
13,AAACUGCUCGCUGUCAUUC against NCDN,-2.2
14,UUAUUUUGAAUAGCCUUCC against SERBP1,1.09
15,AUAGGGUUUUACAUGAGGC against MYLK,-0.272
16,UUACCAGAUAGGAUGAUCA against OR5P2,0.365
17,UAUCCUUCAGGCUAAGAUG against SGOL1,-2.83
18,UGAUCUUAUAGUAAUCAGG against BRD4,-2.52
19,UCCUUGUCCACAUGGAGAC against CREBZF,-1.01
20,AUCGUUCACGUCUUGAUCC against CPSF6,-0.744
21,UUGACGUGCAUGAAGGACC against DUSP3,-0.254
22,UGUAUUUGAAGACUUUCCC against ZNF485,0.182
23,UAGGUUUUCUUCGUUGUCC against MIR503HG,0.872

row,Sequence,seed-corrected z-score
1,UGCAUGAAUAGAGUCGGCG against RAB22A,-0.347
2,UUUCAUUGAAGCGGAAGCG against CRYGD,0.834
3,UCAGGGCAUAGAUAAGUGG against OR10W1,-2.86
4,UUCCAGGAUACUUUAAUCC against PON1,-0.178
5,AUAGUAAAUAAACACUGCC against RHBDL2,-2.55
6,UCUUCGUAGAUGACAUUCC against ERO1A,0.442
7,UCUCUAACUUCGACCCUCU against C19orf68,0.527
8,UGACGUACCUAUCCACUGC against MC5R,-0.731
9,UUUGGAGACAACAAGGUCG against SYN3,-0.442
10,UCUGGUGAACGACUCUUGC against MGMT,0.137
11,AACACGUUGCCUGUCUUUC against NUTM2A-AS1,0.413
12,UAUCUUUAAAGUGUAUCUA against FAM230B,0.596
13,ACAAUGUAUACUGUAGUCC against CDHR2,0.247
14,UAACUUUGUCUUUGGAUUC against SETD9,1.15
15,AAUGUCACAAAAGUUCCGU against PGLYRP3,-0.707
16,UCAGGAUCAAAAUCCAGUC against LTV1,-2.94
17,UGACGAAUCCCUGCUAUAG against TDRD5,-0.0697
18,GUUACAUACCUUUUUCUCU against GTF2H2B,0.209
19,UGUUCCUUUAUUGUAGCCC against ALG13,0.155
20,UACUCUUUUCCACGAAUCC against CCDC141,-0.626
21,UCUCGAUUUAGCUUAGGCC against SKP2,-0.249
22,UUUUAGUCUACGAAGAUCC against ANKIB1,-0.435
23,UUUGUAGUUGUUCCCAUGC against TTPA,-0.714

row,Sequence,seed-corrected z-score
1,UGUUGUAGUAGUAACGCAG against LOC390937,-3.19
2,UCCGUUUCCAUAAUUACAG against SCUBE1,-0.917
3,UUGGUUAUCCUCUAUACCC against MTERF3,0.193
4,AGCAUUGUAAGUGACGUGC against KCNN2,-2.24
5,ACAGCUACCACAAAUGCAG against NDUFB3,1.34
6,AAAGGUAGAAAGAAGGACU against ZDHHC8P1,-0.722
7,AAGCGGUUAACGAAAAGGC against SLC2A1,1.37
8,GAAUGUUCAUGUGAAAUGC against ZNF365,1.68
9,AUUGCUACUGAUAUAAGCC against DICER1,-0.452
10,UUAUCUUGCAGCAAAGCAC against LYZ,-1.35
11,UUCUUUGCACGAAUGUCCG against PRPF6,-1.74
12,AGUAGAAAGACCAUGCUUG against TUBB2A,0.712
13,UCAUCGCCUAUGUCGAUGC against ABCC11,0.255
14,UUAGCAUUAAAACAGGUAG against GC,-0.347
15,UCUGGAGUGUUUGGGCUGC against CICP18,-3.73
16,AUAGUUUAUAAGUCCUAUC against CGRRF1,0.53
17,UAGGUAGAAGUGAUUGUUC against ZFAND4,0.956
18,AUGAGUUUAAAGUACAAAG against TBC1D3G,-0.961
19,UACAGAUAAACGAUGAUGC against TMEM104,-0.0479
20,UCUUGGUCAGGUUUCCUCG against MUSTN1,-0.107
21,UCUUGAAUUGAGCAAGUCC against MGAT5,0.401
22,UAAGAAAUGAUGCUCAAUG against LMAN1L,-0.257
23,CUGCUUCUGAGCGUUUGCG against MED14OS,-2.09

row,Sequence,seed-corrected z-score
1,ACAGCGUACAGCAAACACG against TMEM54,-12
2,UUUAUUUAGGGAGCUCCAG against ETHE1,0.835
3,UAUGGGACAUCCUAAUCAC against KIAA0586,-0.187
4,UGAACAGUCGCCGCUCUCU against ZNF418,0.482
5,UCUUCAGCCGCAUCGAUCU against TNNI2,0.556
6,UCAUUAGACAUAACAUUGC against ALG13,0.117
7,UGAGUUUGAAGGUGAAUUC against TMEM207,0.374
8,UUCAUCAUCGAGGUCAUCC against DPF2,-3.12
9,AAUAUCAAUACGAUCUCUG against SNAP23,-0.225
10,ACAGUUAGUAUUGUACUUG against ZNF280C,0.315
11,UUUCUUCAAGGCAGUUUGC against SRGN,-1.36
12,AAAAGCUCACGGAGAAUCC against LINC01433,1.28
13,UCGCGGAUCAGAAAGGUGC against SOCS3,-1.04
14,UUGUCAAAAAGUCCUUUUG against GINS3,0.092
15,UGCCGUUUCAUCUUGUACC against NKX2-4,-2.69
16,AAUGAGGCAGGCAUGUUGG against PNMT,1.18
17,UUCUUGGUAAGAUCGAGAG against RNF43,-2.77
18,UUGGCGUUCAUAAGCCGCC against PTRH1,0.961
19,UGUUCUUGUAUUUCGCUUG against ZBED9,-0.528
20,UACACUCCUCUGAAGUUUG against ZNF396,-0.508
21,UGAUAUAGCCUCCAUAUGC against INVS,-0.175
22,UUCUGUAUCUGCUCCUUGU against PFDN2,1.09
23,UUGCUAUCCAUGUAUAGCC against SLITRK1,0.475

row,Sequence,seed-corrected z-score
1,AAUGGAACAACAGCGGUCC against ZNF217,-0.315
2,UUAGGGUCAGGAGCAGACA against CYP2F1,-0.167
3,UAAAGGGAACGAAACACCC against HSPA1B,1.45
4,UUACUGUGCUGUCUAGACC against TMEM79,1.12
5,UUAUGAUCCAGGUAGAGGA against INHBE,0.817
6,UACUUUCGCCUCCUCAUCC against CCDC89,1.17
7,UCUCAGGACUUAUAGCUGG against CEACAM3,0.106
8,UUCUGCUUCUGUAUUAUCC against SAP30BP,-2.11
9,AAACGAUCCAUAUAGUCCG against MIER3,0.02
10,UAUGCUCAAAUACCUUUGC against CAT,0.148
11,UUGGGCACAUGCUCUAAGG against SUN2,1.57
12,UAUCGUGAAACAGACUUCC against SND1,0.0523
13,UAUGCUUUCAAAAGAGUCC against ETS1,-1.16
14,UGAUUGUUGACUGACGAUG against DMXL1,1.23
15,UAAUCUCCUUCUUUAGGUC against CNOT3,1.42
16,AUGUUUGACAUUGUCCACG against KPNA2,-2.38
17,UCUGCUGUCCUGUAAGUCG against AMACR,0.214
18,UUGCUUUCGAGACCAGCUC against C11orf16,-2.33
19,AUCUGCAUAAUGCACAUUC against SLC15A5,-2.92
20,UCUUCUCUAAGUCUAGGUC against POM121,0.532
21,AACAUAAGAGAGACAAUGC against SYVN1,0.102
22,ACUGGAUUAACAUCAUCUG against SDHAF4,-0.445
23,AGAUUGGUCAAAGCCUUUC against ZNF319,-2.3

row,Sequence,seed-corrected z-score
1,UAAACUGAAACGGAAAUGC against PTCHD3P1,-0.411
2,UUUGGAAUCAUCCAGGAAA against C8orf82,0.192
3,UCUUCUUCACGAGUUGAGG against GPRC5A,-0.133
4,AUCGGCAUUAAGAAUGUAG against EIF3L,-0.237
5,UAAGAACAUAGUACAGCUC against LDB1,-0.519
6,UAUAGGAGCUCUAGGAUCU against CSTF2T,-0.439
7,AGAGAAUAAAGAGCUGGAC against TMEM79,0.267
8,UGAAUAAUACCUAUAAUCC against OR4F6,-0.573
9,UUAUGAACCCUGGAGCUCC against ADRB3,0.000803
10,AAAGAGGAAACGGUAGGCC against JAGN1,-2.67
11,UUGAUUCGCAACCAUAGCC against BTBD7,-2.52
12,UGCUUUCUCAGGGCAGCUC against ZFP42,-0.0418
13,AGUUGUCCAACCAAUAGUC against EDRF1,-3.95
14,UGCUUGUCUAAGCCUUUGG against RPS12P9,-2.08
15,UGCUCUAUCUCUGUCAGGG against RORC,0.626
16,UUACCUAUCCCUGAGACAC against MICAL2,0.383
17,UAUAGCGAAGGGACAAACC against LRRTM3,0.0787
18,UGUCUUCUCAUGCAGUUUC against ACSF2,-0.5
